An excerpt weighted towards active compounds, which were near 2.3% of everything screened.
ELG1 repair inh: inhibitors of ELG1-dependent DNA repair in HEK293T cells; actives 2.3% (n = 330,000); Potency, µM (top dose mostly 46.1 µM), for the others: at the top dose activity change, negative = inhibition, actives largely listed as inhibitors; HEK293T ELG1-luciferase reporter, luminescence, 16 h; DNA damage induced by 5-fluorouridine; further: potency means the concentration at half of the fitted maximal effect; on the % scale 0 is the no-effect control and ±100 the full control effect; nearly all actives have a fitted effect of over 55% in size
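Reporter activity after DNA damage by 5-fluorouridine is monitored. Compound-treated cells incubate 16 hr at 37 °C, then ONE-Glo is added for 30 min before luminescence reading.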
TRPV1 ag: activates the human vanilloid receptor TRPV1 | Q8NER1 | TRPV1-expressing cells, Fluo-8 calcium influx, agonist mode | actives 0.19% (n = 320,000) | AID 540275 | activation, % at 8.33 µM; in the data active means activation above about 80%; inconclusive means between about 30% and that limit; further: 0% is about no effect
Target sequence (Q8NER1 whole entry, looked up): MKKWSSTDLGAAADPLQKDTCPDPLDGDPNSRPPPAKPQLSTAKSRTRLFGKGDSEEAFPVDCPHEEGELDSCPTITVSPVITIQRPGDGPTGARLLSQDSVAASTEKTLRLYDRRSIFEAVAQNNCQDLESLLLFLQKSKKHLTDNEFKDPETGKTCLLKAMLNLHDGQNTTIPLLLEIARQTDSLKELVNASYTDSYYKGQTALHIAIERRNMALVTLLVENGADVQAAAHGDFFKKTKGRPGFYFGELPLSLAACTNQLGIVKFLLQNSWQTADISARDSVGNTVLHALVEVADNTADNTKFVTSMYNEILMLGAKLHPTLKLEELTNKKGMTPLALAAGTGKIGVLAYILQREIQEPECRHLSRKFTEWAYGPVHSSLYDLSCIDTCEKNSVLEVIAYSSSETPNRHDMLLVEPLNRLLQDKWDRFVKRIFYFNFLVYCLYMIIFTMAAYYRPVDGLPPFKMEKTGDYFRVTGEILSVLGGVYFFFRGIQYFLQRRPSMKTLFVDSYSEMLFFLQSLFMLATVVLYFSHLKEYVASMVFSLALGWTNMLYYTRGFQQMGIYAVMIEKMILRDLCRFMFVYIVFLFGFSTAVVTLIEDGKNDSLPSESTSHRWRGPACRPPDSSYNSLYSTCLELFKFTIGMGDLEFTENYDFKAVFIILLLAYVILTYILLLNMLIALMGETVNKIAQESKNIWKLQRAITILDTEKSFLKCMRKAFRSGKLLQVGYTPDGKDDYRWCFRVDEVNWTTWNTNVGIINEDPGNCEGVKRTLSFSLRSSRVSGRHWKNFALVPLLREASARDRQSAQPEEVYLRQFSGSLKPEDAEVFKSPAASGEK
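Fluo-8 calcium influx in TRPV1-expressing cells, kinetic read (ex 480/em 520 nm). Compound added and read 3 min for agonist activity, followed by capsaicin at EC20 final and 2 min further read for enhancement.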
TRPV1 potentiator: human TRPV1 potentiation. TRPV1-expressing cells, Fluo-8 calcium influx, capsaicin EC20 potentiation. potentiation, % at 8.33 µM. AID 540277. Q8NER1. actives 0.02% (n = 320,000); in the data active means potentiation above about 80%; inconclusive means between about 30% and that limit; further: 0% is about no effect
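Fluo-8 calcium influx in TRPV1-expressing cells, kinetic read (ex 480/em 520 nm). Compound added and read 3 min for agonist activity, followed by capsaicin at EC20 final and 2 min further read for enhancement.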
Giardia kill: Giardia lamblia killing; Giardia lamblia trophozoite viability; activity change, % at 7.66 µM, hits read low; actives 0.15% (n = 340,000); in the data active means activity change below about -80%; inconclusive means between about -30% and that limit;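 further: parasites exposed to compound for two days anaerobically before the ATP read; on the % scale 0 is the no-effect control and ±100 the full control effect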
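Media and compound were dispensed first, then trophozoites at 100 cells/well; plates sat 48 hrs at 37 deg C without oxygen before ATP luminescence reagent was added and read after 15-30 min at room temperature.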
FUS yeast rescue: suppressors of FUS proteinopathy in yeast; S. cerevisiae FUS-expressing, growth rescue, OD600, 24 h; actives 0.24% (n = 390,000); Potency, µM (doses to about 76.6 µM), usual class: activators; AID 1347120;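 further: potency means the concentration at half of the fitted maximal effect; plate controls were DMSO vehicle for no effect and reference control for full effect; nearly all actives have a fitted effect of over 55% in size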
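Absorbance at 600 nm, taken 24hr after compound addition, measured rescue of FUS-yeast growth at 30C. Induction used 2% galactose with seeding at OD 0.005. Controls: CP55940 from 92uM final, DMSO only.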
* marks the source's active call; other numbers are inactive results; i = inactive; ? = inconclusive; . = no result shown; ! = not active in a repeat. Unless noted, the call rests on the fitted dose curve; in most records, active means well fitted curve in the direction sought with a large enough effect; inconclusive means small, poorly fitted or top-dose-only effect, or another doubt; inactive means no such curve, though single readings can be large; an effect the other way counts as inactive or inconclusive.

SMILES | ELG1 repair inh | TRPV1 ag | TRPV1 potentiator | Giardia kill | FUS yeast rescue
COc1ccc(/C=N\Nc2ncc(F)c(N3CCOCC3)n2)cc1OC | 18µM* | 13 | -10 | -5 | i
Cn1c(=O)c2c(SCC(=O)NCc3ccco3)nc(-c3ccccc3)nc2n(C)c1=O | . | . | . | . | i
C=C(C)COc1ccc(-c2[nH]ncc2-c2ccc(OC)c(OC)c2)c(O)c1 | 21µM* | -7 | 27 | 14 | ?
CCC(C)Sc1cc(-c2nc3ccc(C)cn3c2NCc2ccccc2)ccc1OC (configuration not stated) | . | . | . | 41 | 32µM*!
COc1ccc2ccccc2c1CN1CCN(C(=O)c2ccccc2)CC1 | 18µM* | 19 | -21 | 14 | i
Clc1ncc(C#Cc2ccccc2)c2ncncc12 | . | . | . | 13 | .
CC1C/C(=C/c2cccn2C)C(=O)/C(=C/c2cccn2C)C1 (configuration not stated) | ? | 100* | -3 | 2 | i
Cc1ccc(N2CCN(C(=O)N3CCOCC3)CC2)c(C)c1 | 5% | 83* | -8 | 9 | i
O=C(NCC(c1ccc2c(c1)OCO2)N1CCN(c2ccccc2F)CC1)c1ccccc1F (configuration not stated) | . | . | . | . | i
COc1ccc(CCN=c2c([N+](=O)[O-])nn(-c3cccc(C)c3)n2O)cc1OC | ? | 3 | -9 | ? | i
Cc1oc(-c2ccc(C(=O)NCCN(C)C)cc2)nc1CS(=O)(=O)c1ccccc1 | . | . | . | . | i
CCOc1cc(C(N)=O)cc(Br)c1OC | 5.2µM* | -4 | ? | 0 | i
CC(C)COc1ccc(C(=O)Nc2ccc([N+](=O)[O-])cc2)cc1 | 1.5µM* | ? | -7 | -29 | i
CCN(CC)S(=O)(=O)c1cccc(C(=O)Nc2ccccc2C(=O)Nc2ccc(OC)cc2)c1 | . | . | . | . | i
O=C(NNC1=Nc2ccccc2SC1)c1ccc(F)cc1 | 9.2µM* | ? | -25 | -20 | i
CC(C)Cn1c(N)c(C(=O)COC(=O)c2ccc(Br)cc2)c(=O)n(C)c1=O | 21µM* | . | . | 0 | i
Cc1cccc(-c2noc(-c3ccc(NC4CCCC4)c([N+](=O)[O-])c3)n2)c1 | . | . | . | . | i
CC(C)CCNC(=O)c1cccc(-n2cnc3cccnc32)c1 | . | . | . | . | i
COc1cccc(NC(=O)c2cc(C(=O)Nc3cccc(OC)c3)n(C)n2)c1 | 13µM* | 6 | 9 | 2 | i
CCCn1c(SC(C(=O)Nc2cc(C)ccc2OC)c2ccccc2)nc2ccccc2c1=O (configuration not stated) | 18µM* | 17 | 1 | 6 | .
CCC(=O)N1CCN(c2ccc(NC(=O)COc3ccccc3[N+](=O)[O-])cc2)CC1 | 23µM* | -1 | ? | 5 | i
COc1ccc(-c2nn(-c3ccccc3)cc2C(=O)NCCCn2ccnc2)cc1 | -18% | . | . | -6 | i
CCOC(=O)c1c(C)[nH]c(C(=O)CN2C(=O)NC3(CCCC3)C2=O)c1C | ? | . | . | -18 | i
COC(=O)c1[nH]c2cc(C)ccc2c1NC(=O)CN1CCOCC1 | -11% | . | . | -12 | i
CCc1ccc(NC(=O)C(=O)NCC(c2ccc3c(c2)OCO3)N2CCN(C)CC2)cc1 (configuration not stated) | . | . | . | . | i
COc1ccccc1N1CCN(S(=O)(=O)CCNC(=O)CCc2ccccc2)CC1 | . | . | . | . | i
COc1ccc(OC)c(-c2cc(C(=O)Nc3ccc(C)c(C)c3)no2)c1 | . | . | . | . | i
Cc1cc2ccccn2c1C(=O)c1ccc([N+](=O)[O-])cc1[N+](=O)[O-] | ? | 2 | 1 | -86* | i

High-throughput results: PubChem BioAssay, National Center for Advancing Translational Sciences (NCATS)
